According to the supplement of paper PMC10681739:

What was measured:
ETS1 [1] = biological target: T1, ETS1 (UniProt P14921); experiment: ETS1 binding intensity (PBM fluorescence), ETS1 alone (arbitrary fluorescence units); higher = stronger binding; conditions: ETS1 concentration 1 nM; RUNX1 concentration 0 nM
T1 sequence: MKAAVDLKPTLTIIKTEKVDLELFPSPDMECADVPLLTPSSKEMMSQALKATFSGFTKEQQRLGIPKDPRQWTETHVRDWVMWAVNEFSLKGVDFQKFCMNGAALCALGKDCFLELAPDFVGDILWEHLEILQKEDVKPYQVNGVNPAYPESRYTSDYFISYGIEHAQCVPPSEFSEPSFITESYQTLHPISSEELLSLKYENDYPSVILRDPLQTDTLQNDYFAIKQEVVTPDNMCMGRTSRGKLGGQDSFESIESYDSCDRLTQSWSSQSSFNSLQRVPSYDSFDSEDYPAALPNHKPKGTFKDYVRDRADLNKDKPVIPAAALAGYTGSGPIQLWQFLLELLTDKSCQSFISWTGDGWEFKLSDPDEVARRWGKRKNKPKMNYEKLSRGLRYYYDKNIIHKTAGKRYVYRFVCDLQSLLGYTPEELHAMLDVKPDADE

RUNX1 [2] = biological target: RUNX1 (UniProt Q01196); experiment: RUNX1 binding intensity (PBM fluorescence), RUNX1 alone (arbitrary fluorescence units); higher = stronger binding; conditions: RUNX1 concentration 2 nM; ETS1 concentration 0 nM
Experimental: (§1)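 Cooperative gcPBM on 36-bp genomic probes with neighbouring ETS1 and RUNX1 sites. Recombinant human RUNX1 (2 nM) was incubated alone or with ETS1 (25 nM) and detected with anti-RUNX1 antibody plus Alexa488 secondary. Values are medians over 4 replicate spots; the RUNX1+ETS1 data were normalised to the RUNX1-only data. The probes sit in constant array flanks that are not printed.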

ETS1 [3] = biological target: T1, ETS1; experiment: ETS1 binding intensity (PBM fluorescence) in presence of RUNX1, normalised to ETS1-only experiment (arbitrary fluorescence units); higher = stronger binding; conditions: ETS1 concentration 1 nM; RUNX1 concentration 25 nM
RUNX1 [4] = biological target: RUNX1 (UniProt Q01196); experiment: RUNX1 binding intensity (PBM fluorescence) in presence of ETS1, normalised to RUNX1-only experiment (arbitrary fluorescence units); higher = stronger binding; conditions: RUNX1 concentration 2 nM; ETS1 concentration 25 nM
Experimental: as §1
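Wherever RUNX1 binding intensity (PBM fluorescence) in presence of ETS1, normalised to RUNX1-only experiment is given: Full-length recombinant human ETS1 or RUNX1 bound to double-stranded 36-bp genomic probes on microarrays, detected by protein-specific primary antibody and Alexa488 secondary, spot fluorescence as median of four replicate spots.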
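Wherever RUNX1 binding intensity (PBM fluorescence), RUNX1 alone is given: Full-length recombinant human RUNX1 bound to double-stranded 36-bp genomic probes on a high-density microarray, scored as Alexa488 fluorescence per spot via anti-RUNX1 antibody, median of four replicate spots.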

RUNX1, sequence (Q01196 whole entry): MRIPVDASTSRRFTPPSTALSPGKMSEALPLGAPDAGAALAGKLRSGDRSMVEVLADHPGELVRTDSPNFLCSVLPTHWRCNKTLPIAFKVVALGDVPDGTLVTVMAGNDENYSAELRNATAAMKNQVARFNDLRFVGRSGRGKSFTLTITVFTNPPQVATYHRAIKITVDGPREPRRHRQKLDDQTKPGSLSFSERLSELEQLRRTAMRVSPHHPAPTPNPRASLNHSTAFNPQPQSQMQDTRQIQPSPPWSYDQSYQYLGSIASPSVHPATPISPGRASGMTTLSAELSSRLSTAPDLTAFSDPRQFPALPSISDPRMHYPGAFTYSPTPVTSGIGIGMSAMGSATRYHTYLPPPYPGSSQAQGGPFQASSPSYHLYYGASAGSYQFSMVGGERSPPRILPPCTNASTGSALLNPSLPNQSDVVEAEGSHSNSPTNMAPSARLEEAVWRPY

| Sequence | ETS1 binding intensity (ETS1 [1]) | RUNX1 binding intensity (RUNX1 [2]) | ETS1 binding intensity (ETS1 [3]) | RUNX1 binding intensity (RUNX1 [4]) |
| --- | --- | --- | --- | --- |
| GGCTCGGTGCTGCTTCCTGTGTGGTCAGGATCACAG | 1870 | 846 | 4270 | 1790 |
| GCAGAGTTTACAACAGGATGTGGTTATTGGCGCTGC | 8870 | 777 | 46800 | 4380 |
| TAAGAAAAACAGTCATCCTGCGGTTTCCATTTGTGA | 351 | 6290 | 1080 | 5090 |
| GGCAACCGGCCCCGGAAGTTGCGGCAGGTGCGTCCA | 5780 | 685 | 8090 | 1640 |
| GCACCACCGGAAGTAGGGCTCAACCACCGCTCATTT | 10300 | 1000 | 13400 | 1980 |
| CAGCCGACTTCCGGGGTGGGGCTTGCTGCCGCAGAG | 1760 | 774 | 1780 | 1730 |
| CAAGAGGAACCGGAACTTTGGAAACCACATTCTTAT | 1400 | 911 | 4800 | 1480 |
| CCCCTATATCACAGGATGCCGCAAACTAGTAACAGG | 1610 | 827 | 2210 | 993 |
| GCACACCGGAACTCACACCTGAAACCACAGAACCAA | 868 | 2180 | 4300 | 5220 |
| CCACTGCCGGAAGGGGAACTGTGGGGGTGCGCGAGT | 1110 | 820 | 963 | 1040 |
| CACCTGCAGTGAAGAGGATGTGGGCAAAGATTATGC | 1350 | 746 | 2180 | 1100 |
| TCCCGGGGAGGAAGTGGCGAGAATGCGGGGGTGGGC | 1340 | 906 | 1440 | 1120 |
| GAAACCGGAAGCGGCGGCTGTCCGCGGTGCCGGCTG | 5800 | 717 | 6810 | 1550 |
| TGGGAACTTCCTGTGGAGGAGTGCATTGTGGGACTT | 851 | 686 | 726 | 1630 |
| GACCACTTCCTTTCTGTGTTTTGTGGTTTCACAACT | 555 | 2430 | 1650 | 9060 |
| TCTGATGTGCCTTCTTCCTGACCACAGCAACTACTA | 392 | 1250 | 511 | 1270 |
| GCGCTTCCTGCCAGCTTGGAGGATAACCGCCTACCG | 505 | 754 | 513 | 1730 |
| AAAGAGGAAATCACGTACCCGAAAACCACATGCACA | 530 | 1010 | 1370 | 928 |
| GCGGGGACCCGGATGTGTGTGGTGGCGGCGGCCGAA | 3040 | 700 | 3350 | 1220 |
| GGAGGCGGAAGTGGAGGTTGTTGTGGCTCCGAGGGC | 1940 | 727 | 1950 | 1100 |

| Sequence | ETS1 binding intensity (ETS1 [1]) | RUNX1 binding intensity (RUNX1 [2]) | ETS1 binding intensity (ETS1 [3]) | RUNX1 binding intensity (RUNX1 [4]) |
| --- | --- | --- | --- | --- |
| GAGGTGCCGGAAGCCAGTAGGTGGTTTTGGGTGCTA | 1530 | 695 | 2120 | 1180 |
| CGGGGACCACTGTCAGGATGTGGTCACTGGAGTCAC | 907 | 707 | 8350 | 1420 |
| CCACGTCCACAAAGGAAACCGCGGCCTGCCCGGGGA | 512 | 1080 | 1390 | 1590 |
| CCTGCTGCTTCCGCCCGGAGTTGTTGTGGGCTCCAG | 643 | 806 | 661 | 1870 |
| ACTTTCGCGACGCAGGAAGCGCCCACAAAGGGAGGA | 2020 | 802 | 3000 | 889 |
| TCCCCACACTTCCGGCCCCGCCCGCACAGCCGCACC | 3270 | 1130 | 4360 | 5780 |
| AGCCCGCCGGAAACTAGCGTCACCGCGCCAAGGTTC | 1440 | 691 | 1250 | 1160 |
| GCCTCCTCAGGAAATTGCCCAAAATAGCCACATGTC | 735 | 1090 | 667 | 1240 |
| CCTCTTGGTTTCCTGTCCCTCACCACAAGAAGCAGT | 625 | 1540 | 1520 | 4520 |
| CAAGGTTCCTCCGCTTCCTGCCCGCAGGCCGAACCT | 956 | 840 | 1600 | 1830 |
| TCGCCCGCCGCTTCCTGTCGCGGCGCCGCAGAGGCC | 1740 | 821 | 1890 | 3000 |
| CGGCAGGGAAGCAGGAAACCGCGAGTGGAGAAAGGG | 1790 | 1160 | 3790 | 2170 |
| GTCTGCTTAAAAACAGGAAACCACATATCTCCACCC | 3670 | 1600 | 10700 | 1990 |
| CTCTCCACCTCCTTCCGACCAGGACCGCACCCCCCC | 986 | 1990 | 939 | 1650 |
| GAGGCGACCCACATCCGCTGTGCGGGGGCAACTGCA | 957 | 729 | 1270 | 6600 |
| GAGGACTTCCGGGTGGGTGTGATATCTGCGGGCCCG | 848 | 760 | 677 | 1940 |
| GATTTGTCACAGGAAGTACCCACAGGCCAAGAAGTG | 5230 | 817 | 5790 | 1260 |
| TTGTGCTTCCTGCTCATGAGATTGCTAGCGGTTACT | 491 | 803 | 707 | 1190 |
| ACACCTCAGGCAGGATGTGGTAGGGGTTGCCCCAGA | 3730 | 1020 | 6810 | 2700 |
| GGCAACCTGAGCTTCCGTGTAAAACCACAGTGTGAC | 372 | 1100 | 964 | 1290 |
